The record followed here is PubChem BioAssay.

Assay [1] can be described thus: compounds binding Alexa647 anti-His antibody – biochemical, small-molecule microarray, 635 nm fluorescence, artefact control for SMM control protein annotation, primary screen (AID 1128).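 Also: score merges feature fluorescence with signal-to-noise for each printed compound spot.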 The note with it: higher = more signal.
For assay [2], the system named is Human papillomavirus type 1a E7 protein (residues 1-88). Briefly: HPV1a E7 small-molecule binders, primary screen, biochemical, small-molecule microarray, residues 1-88, 635 nm (AID 1129). The note with it: small-molecule microarray binding, fluorescence 635 nm; higher = more signal.
Assay [3] addresses Focal adhesion kinase 1 (Homo sapiens) (UniProt Q05397). Briefly: PTK2 protein binding on printed compound slides – biochemical, small-molecule microarray, 635/667 nm fluorescence, BSA, DTT, primary screen (AID 1130).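 Also: composite of spot emission at 667 nm and signal to noise over triplicate slides.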 As to conditions: 635 nm fluorescence, higher = more signal.
Assay [4] deals with Fibrinogen (Alexa647-labelled). The assay can be described thus: Alexa647-fibrinogen binding to printed small molecules – biochemical, small-molecule microarray, 635/667 nm fluorescence, artefact control for SMM control-protein annotation, profiling panel (AID 1131).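 Also: z-score merges 667 nm fluorescence with per-spot signal-to-noise over triplicate slides.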 As to conditions: fibrinogen-A647 binding fluorescence, higher = more signal.
The target of assay [5] is Follistatin (Homo sapiens) (UniProt P19883). Briefly: FST protein binding to printed compounds – biochemical, small-molecule microarray, 635/667 nm fluorescence, primary screen (AID 1132). The note with it: 635 nm fluorescence, higher = more signal.
Chain of Follistatin (Homo sapiens) (P19883 whole entry, looked up): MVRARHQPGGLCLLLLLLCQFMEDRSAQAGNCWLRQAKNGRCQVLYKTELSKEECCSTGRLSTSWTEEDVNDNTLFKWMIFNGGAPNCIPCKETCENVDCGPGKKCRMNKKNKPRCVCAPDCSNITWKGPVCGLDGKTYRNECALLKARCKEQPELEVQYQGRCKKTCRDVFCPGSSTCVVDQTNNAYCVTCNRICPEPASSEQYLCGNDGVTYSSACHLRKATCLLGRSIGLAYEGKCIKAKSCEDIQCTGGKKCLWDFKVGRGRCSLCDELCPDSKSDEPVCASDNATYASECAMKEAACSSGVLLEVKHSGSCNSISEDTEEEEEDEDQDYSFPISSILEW
For assay [6], the target named is Fibroblast growth factor 2 (Homo sapiens) (UniProt P09038). Briefly: basic fibroblast growth factor binding to printed compounds – biochemical, small-molecule microarray, 635/667 nm fluorescence, primary screen (AID 1133). The note with it: FGF2, fluorescence 635/667, higher = more signal.
Chain of Fibroblast growth factor 2 (Homo sapiens) (P09038 whole entry, looked up): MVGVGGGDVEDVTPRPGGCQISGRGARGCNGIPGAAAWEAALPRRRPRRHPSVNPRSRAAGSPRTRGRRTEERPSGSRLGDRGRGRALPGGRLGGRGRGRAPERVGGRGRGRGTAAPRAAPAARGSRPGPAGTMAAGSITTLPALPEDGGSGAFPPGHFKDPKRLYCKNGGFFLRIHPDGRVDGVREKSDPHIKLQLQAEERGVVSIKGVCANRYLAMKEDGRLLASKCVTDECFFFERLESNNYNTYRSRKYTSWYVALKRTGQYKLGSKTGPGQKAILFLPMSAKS
Assay [7] in a line: JC-1 mitochondrial potential readout, lung cancer cells – cell-based, A549, JC-1 fluorescence, basal, 24 h, 100 nL, profiling panel (AID 1138).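 Also: A549 lung adenocarcinoma cells under basal conditions with no added stimulus; test concentration not given here.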 The note with it: higher = more signal.
Assay [8] concerns Lefty1. Briefly: Lefty1 protein binding to printed compounds – biochemical, small-molecule microarray, 635/667 nm fluorescence, primary screen (AID 1139). The note with it: fluorescence 635/667, higher = more signal.
Assay [9] concerns wheat germ agglutinin (Triticum aestivum), Alexa647-labelled. Briefly: Alexa647-WGA lectin binding to printed small molecules – biochemical, small-molecule microarray, 635/667 nm fluorescence, artefact control for SMM control-protein annotation, profiling panel (AID 1140).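 Also: score merges 667 nm feature emission with signal to noise over triplicate slides.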 As to conditions: WGA-A647 binding, 635 nm fluorescence, higher = more signal.
Assay [10] deals with Luciferin 4-monooxygenase (Photinus pyralis) (UniProt P08659). The assay can be described thus: inhibition of purified Photinus pyralis luciferase – biochemical, luminescence, purified enzyme, 2006 set, primary screen (AID 1141).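 Also: cell-free assay with purified firefly luciferase at 100 ng per well in PBS; test concentration not given here.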 The note with it: purified firefly luciferase, SteadyGlo luminescence, 30 min; higher = more signal, called active from +8 up or from −8 down.
Chain of Luciferin 4-monooxygenase (Photinus pyralis) (P08659 whole entry, looked up): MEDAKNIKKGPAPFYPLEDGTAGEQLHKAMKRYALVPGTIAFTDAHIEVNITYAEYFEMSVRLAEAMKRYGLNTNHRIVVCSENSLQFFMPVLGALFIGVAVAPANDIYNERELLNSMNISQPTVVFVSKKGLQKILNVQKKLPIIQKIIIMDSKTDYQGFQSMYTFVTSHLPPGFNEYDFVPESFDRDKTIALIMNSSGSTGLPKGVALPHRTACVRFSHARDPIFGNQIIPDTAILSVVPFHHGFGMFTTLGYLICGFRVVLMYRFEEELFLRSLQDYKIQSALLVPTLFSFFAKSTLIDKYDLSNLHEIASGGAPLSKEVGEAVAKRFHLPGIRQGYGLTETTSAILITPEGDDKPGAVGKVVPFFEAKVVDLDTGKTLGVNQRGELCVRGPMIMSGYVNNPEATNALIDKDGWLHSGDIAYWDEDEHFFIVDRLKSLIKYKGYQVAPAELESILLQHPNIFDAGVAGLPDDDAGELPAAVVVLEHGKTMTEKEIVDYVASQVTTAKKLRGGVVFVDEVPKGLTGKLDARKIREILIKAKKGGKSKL
For assay [11], the system named is Wnt5a (protein binding on small-molecule microarray). The assay can be described thus: small molecules binding Wnt5a protein – biophysical, small-molecule microarray, 635/667 nm fluorescence, primary screen (AID 1142).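 Also: fluorescence read at 667 nm with signal to noise per printed feature.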 As to conditions: 635 nm fluorescence, higher = more signal.
The nature of assay [12]: ATP-based viability of Huh7 replicon cells – cell-based, CellTiter-Glo luminescence, basal, 48 h, cytotoxicity control for HCV replication inhibitor project, primary screen (AID 1143).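 Also: Huh7 hepatoma cells carrying a hepatitis C replication reporter with no stimulus; test concentration not given here.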 The note with it: higher = more signal, called active from +8 up or from −8 down.
Assay [13] can be described thus: Pseudomonas biofilm growth suppression – PAO1 strain, BacTiter-Glo luminescence, LB-PBS, primary screen (AID 1144). As to conditions: P. aeruginosa PAO1 biofilm, 12 h, higher = more signal.
Assay [14] can be described thus: basal CRE-LacZ reporter activity in PC12 – cell-based, unstimulated, primary screen (AID 1145). The note with it: no forskolin, luminescence, 4.5 h, higher = more signal, called active from +8 up or from −8 down.
A short description of assay [15]: forskolin-driven CRE-LacZ activity in PC12 – cell-based, CRE-LacZ reporter, forskolin-stimulated, primary screen (AID 1146).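 Also: PC12 cells with 6xCRE LacZ reporter stimulated by forskolin 10 µM; beta-galactosidase reporter signal reflecting CREB driven transcription.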 The note with it: luminescence, 4.5 h, higher = more signal, called active from +8 up or from −8 down.
In assay [16] the target is Streptavidin (Streptomyces avidinii) (UniProt P22629). The assay can be described thus: compounds binding control protein streptavidin – biophysical, small-molecule microarray, 635/667 nm fluorescence, artefact control for SMM compound annotation, primary screen (AID 1147).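 Also: signal reflects streptavidin binding to arrayed compounds as a control protein.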 The note with it: higher = more signal.
Chain of Streptavidin (Streptomyces avidinii) (P22629 whole entry, looked up): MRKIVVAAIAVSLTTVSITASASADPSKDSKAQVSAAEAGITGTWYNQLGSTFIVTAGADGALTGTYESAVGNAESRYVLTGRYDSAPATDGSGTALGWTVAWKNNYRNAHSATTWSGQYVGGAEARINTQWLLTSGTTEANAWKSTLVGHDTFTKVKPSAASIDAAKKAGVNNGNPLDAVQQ
Assay [17] is described as follows: probe aInhba binding on compound microarray – biochemical, small-molecule microarray, 635/667 nm fluorescence, primary screen (AID 1148).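 Also: score merges 667nm spot fluorescence with signal-to-noise for antibody binding to printed compounds.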 The note with it: higher = more signal.
Assay [18] concerns the target Torsin-1A (Homo sapiens) (UniProt O14656). Briefly: TOR1A wild-type binding on microarray – cell lysate, small-molecule microarray, lysate, 635/667 nm, primary screen (AID 1149). The note with it: COS7 hTOR1A-WT lysate, 635 nm fluorescence, higher = more signal.
Assay [19] shares this target. The assay can be described thus: torsin A mutant lysate binding on microarrays – cell lysate, small-molecule microarray, COS7 lysate, 635/667 nm fluorescence, primary screen (AID 1150).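 Also: score pools 667 nm emission and signal to noise measuring lysate protein binding.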 The note with it: COS7 hTOR1A mutant lysate, 635 nm fluorescence, higher = more signal.
Assay [20] relates to Sonic hedgehog protein (Shh). Briefly: Sonic hedgehog microarray binding compounds – biochemical, small-molecule microarray, 635/667 nm fluorescence, primary screen (AID 1151).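 Also: Shh protein binding to compounds spotted on small-molecule microarray slides; score combines spot fluorescence intensity with signal-to-noise across triplicate slides.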 The note with it: 635 nm fluorescence, higher = more signal.

Where “and” joins values, the source holds several entries; their conditions need not be identical. Equal entries are not always repeated. Calls of active or inactive are those of the source. Unless noted, no rule for the calls is given here.

Chain of Torsin-1A (Homo sapiens) (O14656 whole entry, looked up): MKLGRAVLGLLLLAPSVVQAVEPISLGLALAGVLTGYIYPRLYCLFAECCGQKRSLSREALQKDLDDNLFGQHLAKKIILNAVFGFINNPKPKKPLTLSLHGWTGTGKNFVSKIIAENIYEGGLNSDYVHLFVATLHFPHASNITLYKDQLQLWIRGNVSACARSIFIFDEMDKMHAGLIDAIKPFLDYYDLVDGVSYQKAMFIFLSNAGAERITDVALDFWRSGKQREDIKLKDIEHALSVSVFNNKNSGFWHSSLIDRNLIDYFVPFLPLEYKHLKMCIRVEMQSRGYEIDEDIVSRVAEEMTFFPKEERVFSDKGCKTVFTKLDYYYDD
Chain of Focal adhesion kinase 1 (Homo sapiens) (Q05397 whole entry, looked up): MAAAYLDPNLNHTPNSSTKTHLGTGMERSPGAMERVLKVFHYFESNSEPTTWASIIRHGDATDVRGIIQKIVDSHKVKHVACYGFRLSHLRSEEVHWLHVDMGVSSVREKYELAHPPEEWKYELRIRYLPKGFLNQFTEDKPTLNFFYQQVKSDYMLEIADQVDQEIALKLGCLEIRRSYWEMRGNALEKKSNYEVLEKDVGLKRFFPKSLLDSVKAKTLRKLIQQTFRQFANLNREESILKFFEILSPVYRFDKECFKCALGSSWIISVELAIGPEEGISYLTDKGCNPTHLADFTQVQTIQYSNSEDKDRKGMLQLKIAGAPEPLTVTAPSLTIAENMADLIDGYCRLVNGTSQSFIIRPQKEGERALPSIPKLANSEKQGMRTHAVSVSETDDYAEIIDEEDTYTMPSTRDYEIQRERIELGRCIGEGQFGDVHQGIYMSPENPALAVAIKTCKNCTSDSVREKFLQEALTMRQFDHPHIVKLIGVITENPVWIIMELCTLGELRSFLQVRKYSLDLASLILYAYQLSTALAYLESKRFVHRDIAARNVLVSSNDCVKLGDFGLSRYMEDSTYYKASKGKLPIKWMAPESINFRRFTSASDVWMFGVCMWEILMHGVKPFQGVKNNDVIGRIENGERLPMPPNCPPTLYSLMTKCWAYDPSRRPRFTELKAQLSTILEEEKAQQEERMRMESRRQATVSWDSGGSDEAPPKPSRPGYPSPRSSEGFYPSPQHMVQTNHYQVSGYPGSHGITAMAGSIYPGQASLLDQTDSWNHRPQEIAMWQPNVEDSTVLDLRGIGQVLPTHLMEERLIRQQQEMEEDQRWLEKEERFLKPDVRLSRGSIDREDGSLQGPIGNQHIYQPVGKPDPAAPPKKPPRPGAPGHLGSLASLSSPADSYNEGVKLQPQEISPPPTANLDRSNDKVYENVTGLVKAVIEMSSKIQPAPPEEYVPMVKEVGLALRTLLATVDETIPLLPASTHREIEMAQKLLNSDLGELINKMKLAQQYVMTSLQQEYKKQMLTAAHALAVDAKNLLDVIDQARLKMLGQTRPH

On to `C=C[C@H](C)[C@H](O)c1ccc(O)c2ccccc12`, for which the composite z-score in [1] was 2.31 and -0.782; in assay [2] it was -0.402 and -0.622; in assay [3], -0.0703 and -0.493; in [4], -0.22 and -0.58; in assay [5] it was 0.0456 and 0.32; in assay [6] it was -0.671 and 1.31. For the same compound, the composite z-score in [8] was -0.494 and 0.152; in assay [9], -0.0985 and -0.45; in assay [11], -0.455 and 0.247; in assay [16], -0.663 and -0.935; in assay [17] it was -0.206 and -0.182; in assay [18] it was -1.49 and -0.75. Further, the composite z-score in assay [19] was -0.0641 and 0.204; in assay [20], 0.153 and 1.7. In addition, the z-score in assay [7] is -0.145 and 1.39; in assay [10], -1 (inactive) and -2.28 (inactive); in assay [12], -1.69 (inactive) and 0.651 (inactive); in assay [13], -0.143 (inactive) and -0.287 (inactive); in assay [14], 0.833 (inactive) and 1.94 (inactive); in assay [15] it was 1.13 (inactive) and -0.456 (inactive).

Regarding `C=CCN(CCCC)C(=O)C1N(c2ccc(CCO)cc2)C(=O)C2C(C(=O)O)C3C=CC21O3` (stereo not given), the composite z-score is -1.5 and -1.42 in assay [1]; -1.48 and -1.18 in assay [2]; -1.03 and 0.339 in [3]; -1.01 and -2.98 in assay [4]; -0.852 and -2.67 in assay [5]; -0.893 and -2.56 in assay [6]. Further, the composite z-score in assay [8] was -1.39 and -3.01; in [9], 0.0666 and -1.56; in [11], -0.612 and -0.135; in assay [16], -1.29 and -2.12; in assay [17], -0.389 and -0.409; in [18] it was -2.4 and -3.13. Besides, the composite z-score in [19] is -1.86 and -3.82; in assay [20] it was -1.43 and -2.14. For the same compound, the z-score in assay [7] was -0.898 and -0.353; in assay [10], 1.5 (inactive) and -1.51 (inactive); in [12], -0.544 (inactive) and -0.336 (inactive); in [13], -0.353 (inactive) and -1.38 (inactive); in assay [14] it was -0.224 (inactive) and 0.0524 (inactive); in assay [15] it was -0.153 (inactive) and 0.323 (inactive).

For `C=C[C@H](OC)[C@@H](O)c1ccc(O)c(F)c1`, the composite z-score in assay [1] was -0.876 and -0.764; in assay [2], -1.22 and -1.21; in assay [3], -0.918 and -0.807; in assay [4] it was -2.91 and -1.06; in [5] it was -1.25 and -1.48; in assay [6], -0.826 and -1.47. Further, the composite z-score was -2.23 and -1.28 in assay [8]; -1.47 and 0.129 in assay [9]; -0.542 and -1.18 in assay [11]; -1.42 and -1.09 in assay [16]; -0.409 and -0.32 in [17]; -1.55 and -3.36 in [18]. Moreover, the composite z-score in assay [19] is -1.77 and -2.26; in assay [20] it was -1.28 and -0.249. Moreover, the z-score in assay [7] was -0.547 and -0.0182; in assay [10], -0.173 (inactive) and -0.446 (inactive); in assay [12], -0.217 (inactive) and -0.324 (inactive); in assay [13], -0.263 (inactive) and -1.21 (inactive); in [14] it was 1.53 (inactive) and 0.353 (inactive); in assay [15] it was 1.41 (inactive) and 0.473 (inactive).

Consider `C=CCN(CCCCC)C(=O)C1N(C(C)(C)CO)C(=O)C2C(C(=O)O)C3C=CC21O3` (stereo not given), for which the composite z-score in assay [1] was -0.608 and -2.12; in assay [2], -0.943 and -0.793; in assay [3], -0.132 and -1.41; in [4] it was -2.7 and -1.18; in assay [5], -1.39 and -2.44; in assay [6], -2.46 and -1.74. Moreover, the composite z-score was -1.1 and -1.42 in assay [8]; -0.356 and -1.51 in [9]; -0.912 and -0.258 in assay [11]; -1.6 and -1.67 in assay [16]; -0.213 and -0.0791 in assay [17]; -3.01 and -1.59 in [18]. Further, the composite z-score in assay [19] was -2.24 and -1.18; in assay [20], -0.99 and -0.61. Besides, the z-score in [7] is -0.401 and 0.244; in [10], 0.169 (inactive) and 0.977 (inactive); in [12] it was 0.879 (inactive) and 1.06 (inactive); in [13], 1.13 (inactive) and 1.98 (inactive); in assay [14], -0.0737 (inactive) and -0.484 (inactive); in [15], -0.0682 (inactive) and 0.563 (inactive).
